These results are taken from PubChem BioAssay (NCATS).

The structures appear in SMILES notation. Inconclusive results are not listed. Calls of active or inactive are those of the source. Calls follow the shape of the dose curve; as a rule, active = well fitted cell-killing curve with a large enough effect; inconclusive = small, poorly fitted or top-dose-only effect, or effect the other way; inactive = no such curve, though single readings can be large or run the other way.
Potency is read from the fitted curve at half-maximal effect.

A short description of the first experiment: Quantitative High-Throughput drug screen in 47 multiple myeloma cell lines against the NCATS MIPE library collection: OPM2_DSMZ cell viability assay (AID 1919872). Also: nearly all actives have a fitted effect of over 30% in size. The conditions noted are these: OPM2 myeloma viability, CellTiter-Glo ATP luminescence, 48 h; series mostly up to 45.8 µM; viability (% of DMSO): at the top concentration. An outline of the steps: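 Myeloma cell lines, 500 cells per well, exposed to MIPE 4.0 library compounds for 48 h at 37C, 5% CO2. Viability from ATP by CellTiter-Glo luminescence; normalised to DMSO (100%) and media-only (0%) wells.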
In general terms: Cellular ATP, detected with luciferase, serves as a proxy for viable cell number.
As for `Cc1[nH]c(=O)c(C#N)cc1-c1ccncc1`, the “viability (% of DMSO)” value is 99.6% (inactive).

In the case of `CCOc1cc(N2CCC(O)CC2)ccc1Nc1ncc2c(n1)N(C)c1ccccc1C(=O)N2C`, the Potency was 13.2 µM (active).

On to `Nc1ccc(S(=O)(=O)Nc2ccnn2-c2ccccc2)cc1`, for which the “viability (% of DMSO)” value is 108% (inactive).

For `O=NN(CCCl)C(=O)NCCCl`, the “viability (% of DMSO)” value was 107% (inactive).

In the case of `Cc1c(C)c2c(c(C)c1O)CCC(C)(COc1ccc(CC3SC(=O)NC3=O)cc1)O2` (stereo unspecified), the “viability (% of DMSO)” value was 117% (inactive).

In the case of `COc1c(Cl)cc2c([nH]c3cnccc32)c1NC(=O)c1cccnc1C`, the “viability (% of DMSO)” value was 99.5% (inactive).

For the compound `COc1ccc(-c2ccc3c(N4CCOCC4)nc(N4C[C@@H](C)O[C@@H](C)C4)nc3n2)cc1CO`, the Potency was 1.18 µM (active).

For `CCn1cc(C(=O)O)c(=O)c2cc(F)c(N3CCNC(C)C3)c(F)c21` (stereo unspecified), the “viability (% of DMSO)” value is 109% (inactive).

As to `Nc1nc2c(ncn2COCCO)c(=O)[nH]1`, the “viability (% of DMSO)” value was 121% (inactive).

On to `OC(CN1CCC(Cc2ccc(F)cc2)CC1)c1ccc(Cl)cc1` (stereo unspecified), for which the “viability (% of DMSO)” value is 102% (inactive).

Regarding `CCN(c1ccccc1)c1cc(NC)[n+](C)c(C)n1`, the “viability (% of DMSO)” value is 86.6% (inactive).

For `CCOC(=O)C1=C[C@]2(CC)CCCN3CCc4c(n1c1ccccc41)[C@@H]32`, the Potency was 26.4 µM (active).

Turning to `CCCCNc1cc(C(=O)O)cc(S(N)(=O)=O)c1Oc1ccccc1`, the “viability (% of DMSO)” value was 123% (inactive).

For the compound `Cc1cn[nH]c1`, the Potency was 4.18 µM (active).

As to `Fc1ccc(Cl)cc1-c1nc(Nc2ccncc2)c2nccnc2n1`, the “viability (% of DMSO)” value was 88.4% (inactive).

Consider `CC(C)OC(=O)C1=CN(C(=O)c2ccc(F)c(F)c2)CC(C)(C)c2c1[nH]c1ccccc21`, for which the “viability (% of DMSO)” value was 106% (inactive).

Take `Cc1[nH]c(=O)c(C#N)cc1-c1ccc2nccn2c1`: the “viability (% of DMSO)” value was 92.8% (inactive).

Take `CC(c1cc2ccccc2s1)N(O)C(N)=O` (stereo unspecified): the “viability (% of DMSO)” value was 103% (inactive).

On to `O=C(c1cc(Cc2n[nH]c(=O)c3ccccc23)ccc1F)N1CCN(C(=O)C2CC2)CC1`, for which the “viability (% of DMSO)” value was 97.5% (inactive).

For the compound `COc1cccc2cc(-c3nc(C4CCC(C(=O)O)CC4)n4ncnc(N)c34)[nH]c12` (stereo unspecified), the Potency is 2.96 µM (active).

`COc1ccc([C@@H]2CC(=O)c3c(O)cc(O[C@@H]4O[C@H](CO[C@@H]5O[C@@H](C)[C@H](O)[C@@H](O)[C@@H]5O)[C@@H](O)[C@H](O)[C@@H]4O)cc3O2)cc1O`: the Potency result was “inactive”.

In the case of `CS(=O)(=O)c1cccc(CNc2nc(Nc3ccc4c(c3)CCC(=O)N4)ncc2C(F)(F)F)c1`, the Potency is 20.9 µM (active).

The nature of another experiment: Quantitative High-Throughput drug screen in 47 multiple myeloma cell lines against the NCATS MIPE library collection: KMS11_JCRBsus cell viability assay (AID 1919873). Also: nearly all actives have a fitted effect of over 50% in size. The note with it: KMS11 myeloma viability, CellTiter-Glo ATP luminescence, 48 h; series mostly up to 45.8 µM; viability (% of control): at the top concentration. An outline of the steps:
(§1)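 Viability after 48 h drug exposure was measured as ATP-dependent luminescence. Cells, 500 per well, sat at 37 °C under 5% CO2; DMSO wells set 100%, media-only wells 0%.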
As for `Cc1[nH]c(=O)c(C#N)cc1-c1ccncc1`, the “viability (% of control)” value is 87.5% (inactive).

As to `CCOc1cc(N2CCC(O)CC2)ccc1Nc1ncc2c(n1)N(C)c1ccccc1C(=O)N2C`, the Potency was 3.32 µM (active).

On to `COc1ccc2nc(S(=O)Cc3ncc(C)c(OC)c3C)[nH]c2c1` (stereo unspecified), for which the “viability (% of control)” value is 83.3% (inactive).

As to `COCC(=O)NCC=Cc1ccc2ncnc(Nc3ccc(Oc4ccc(C)nc4)c(C)c3)c2c1`, the Potency was 18.7 µM (active).

`COc1c(Cl)cc2c([nH]c3cnccc32)c1NC(=O)c1cccnc1C`: the Potency is 23.5 µM (active).

For `COc1ccc(-c2ccc3c(N4CCOCC4)nc(N4C[C@@H](C)O[C@@H](C)C4)nc3n2)cc1CO`, the Potency was 0.059 µM (active).

As to `CCn1cc(C(=O)O)c(=O)c2cc(F)c(N3CCNC(C)C3)c(F)c21` (stereo unspecified), the “viability (% of control)” value was 127% (inactive).

With `Nc1nc2c(ncn2COCCO)c(=O)[nH]1`, the “viability (% of control)” value is 83.6% (inactive).

Regarding `OC(CN1CCC(Cc2ccc(F)cc2)CC1)c1ccc(Cl)cc1` (stereo unspecified), the “viability (% of control)” value is 102% (inactive).

Turning to `CCN(c1ccccc1)c1cc(NC)[n+](C)c(C)n1`, the “viability (% of control)” value was 109% (inactive).

For the compound `CCOC(=O)C1=C[C@]2(CC)CCCN3CCc4c(n1c1ccccc41)[C@@H]32`, the Potency was 8.33 µM (active).

On to `Cc1cn[nH]c1`, for which the Potency is 0.166 µM (active).

As to `COc1cc(Oc2ccnc3cc(OC)c(OC)cc23)ccc1NC(=O)NC(C)c1nccs1` (stereo unspecified), the Potency is 18.7 µM (active).

For `O=c1[nH]cnc2[nH]ncc12`, the “viability (% of control)” value was 101% (inactive).

On to `CC(C)OC(=O)C1=CN(C(=O)c2ccc(F)c(F)c2)CC(C)(C)c2c1[nH]c1ccccc21`, for which the “viability (% of control)” value was 95.8% (inactive).

As for `Cc1[nH]c(=O)c(C#N)cc1-c1ccc2nccn2c1`, the “viability (% of control)” value was 66.2% (inactive).

`CC(c1cc2ccccc2s1)N(O)C(N)=O` (stereo unspecified): the “viability (% of control)” value was 106% (inactive).

Regarding `COc1cccc2cc(-c3nc(C4CCC(C(=O)O)CC4)n4ncnc(N)c34)[nH]c12` (stereo unspecified), the Potency was 0.132 µM (active).

In the case of `COc1ccc([C@@H]2CC(=O)c3c(O)cc(O[C@@H]4O[C@H](CO[C@@H]5O[C@@H](C)[C@H](O)[C@@H](O)[C@@H]5O)[C@@H](O)[C@H](O)[C@@H]4O)cc3O2)cc1O`, the “viability (% of control)” value is 131% (inactive).

With `Cn1cnc2c(F)c(Nc3ccc(Br)cc3Cl)c(C(=O)NOCCO)cc21`, the “viability (% of control)” value was 97.1% (inactive).

With `CS(=O)(=O)c1cccc(CNc2nc(Nc3ccc4c(c3)CCC(=O)N4)ncc2C(F)(F)F)c1`, the Potency is 8.33 µM (active).

A short description of another experiment: Quantitative High-Throughput drug screen in 47 multiple myeloma cell lines against the NCATS MIPE library collection: KMS28BM_JCRB cell viability assay (AID 1919874). Also: nearly all actives have a fitted effect of over 35% in size. The note with it: CellTiter-Glo ATP, 48 h; series mostly up to 45.8 µM; viability, % of control: at the top concentration. An outline of the steps:
as §1
Regarding `Cc1[nH]c(=O)c(C#N)cc1-c1ccncc1`, the Potency was 11.8 µM (active).

As for `CCOc1cc(N2CCC(O)CC2)ccc1Nc1ncc2c(n1)N(C)c1ccccc1C(=O)N2C`, the Potency was 4.69 µM (active).

With `Nc1ccc(S(=O)(=O)Nc2ccnn2-c2ccccc2)cc1`, the “viability, % of control” value is 107% (inactive).

As to `COCC(=O)NCC=Cc1ccc2ncnc(Nc3ccc(Oc4ccc(C)nc4)c(C)c3)c2c1`, the Potency is 29.6 µM (active).

`Cc1c(C)c2c(c(C)c1O)CCC(C)(COc1ccc(CC3SC(=O)NC3=O)cc1)O2` (stereo unspecified): the “viability, % of control” value was 91.1% (inactive).

As to `COc1c(Cl)cc2c([nH]c3cnccc32)c1NC(=O)c1cccnc1C`, the Potency was 26.4 µM (active).

On to `COc1ccc(-c2ccc3c(N4CCOCC4)nc(N4C[C@@H](C)O[C@@H](C)C4)nc3n2)cc1CO`, for which the Potency is 1.32 µM (active).

On to `CCn1cc(C(=O)O)c(=O)c2cc(F)c(N3CCNC(C)C3)c(F)c21` (stereo unspecified), for which the “viability, % of control” value was 131% (inactive).

With `CCOC(=O)C1=C[C@]2(CC)CCCN3CCc4c(n1c1ccccc41)[C@@H]32`, the Potency was 8.33 µM (active).

As for `Cc1cn[nH]c1`, the Potency was 0.0469 µM (active).

In the case of `COc1cc(Oc2ccnc3cc(OC)c(OC)cc23)ccc1NC(=O)NC(C)c1nccs1` (stereo unspecified), the Potency is 9.35 µM (active).

Turning to `Fc1ccc(Cl)cc1-c1nc(Nc2ccncc2)c2nccnc2n1`, the “viability, % of control” value was 90.7% (inactive).

As to `Cc1[nH]c(=O)c(C#N)cc1-c1ccc2nccn2c1`, the “viability, % of control” value is 74.9% (inactive).

Take `CC(c1cc2ccccc2s1)N(O)C(N)=O` (stereo unspecified): the “viability, % of control” value was 115% (inactive).

Consider `O=C(c1cc(Cc2n[nH]c(=O)c3ccccc23)ccc1F)N1CCN(C(=O)C2CC2)CC1`, for which the “viability, % of control” value is 132% (inactive).

For the compound `COc1cccc2cc(-c3nc(C4CCC(C(=O)O)CC4)n4ncnc(N)c34)[nH]c12` (stereo unspecified), the Potency was 1.48 µM (active).

`COc1ccc([C@@H]2CC(=O)c3c(O)cc(O[C@@H]4O[C@H](CO[C@@H]5O[C@@H](C)[C@H](O)[C@@H](O)[C@@H]5O)[C@@H](O)[C@H](O)[C@@H]4O)cc3O2)cc1O`: the Potency result was “inactive”.

As for `CS(=O)(=O)c1cccc(CNc2nc(Nc3ccc4c(c3)CCC(=O)N4)ncc2C(F)(F)F)c1`, the Potency was 16.6 µM (active).
